TRHR agonist-1 – TRH receptor (human) agonism. AID 493084. actives 0.18% (n = 360,000). P34981. TRHR cells, calcium flux fluo-8, FDSS agonist mode. activation, % at 2 µM; in the data active = activation above about 30%; note: 0% is about no effect
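Steps: seed TRHR cells overnight; add fluo-8 no-wash Ca dye, RT 30 min–1.5 h; record 10 s baseline; pin-transfer compounds; monitor fluorescence 1 cycle/s for the agonist window. Calcium increases flag candidate agonists.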
D1 PAM – enhances dopamine response at the human D1 receptor. HEK293 TREx D1 cells, calcium flux, dopamine EC20 potentiation. potentiation, % at 10 µM. actives 0.036% (n = 360,000). AID 504651; in the data active = potentiation above about 30%; note: 0% is about no effect
Target sequence (P21728 whole entry, looked up): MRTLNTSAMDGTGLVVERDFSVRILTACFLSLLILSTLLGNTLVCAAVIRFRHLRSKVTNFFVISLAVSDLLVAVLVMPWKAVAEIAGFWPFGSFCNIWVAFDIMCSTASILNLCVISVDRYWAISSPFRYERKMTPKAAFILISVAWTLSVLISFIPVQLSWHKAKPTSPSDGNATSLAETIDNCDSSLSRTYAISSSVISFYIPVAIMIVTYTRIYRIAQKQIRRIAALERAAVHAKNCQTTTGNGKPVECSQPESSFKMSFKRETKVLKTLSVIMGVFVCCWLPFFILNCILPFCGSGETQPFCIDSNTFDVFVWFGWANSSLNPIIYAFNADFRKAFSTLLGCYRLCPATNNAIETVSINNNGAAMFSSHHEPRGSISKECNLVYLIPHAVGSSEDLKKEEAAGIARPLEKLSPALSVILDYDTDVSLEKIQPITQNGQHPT
D1 agonist – human D1 receptor agonism. P21728. HEK293 T-REx D1 cells, calcium flux, agonist mode. activation, % at 2 µM. actives 1% (n = 360,000). AID 504660; in the data active = activation above about 30%; note: 0% is about no effect
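Agonism was scored from calcium flux recorded over 180 s (1 read/s) after pintool compound addition, following a 10-cycle baseline. Cells were inducible force-coupled HEK293 TREx D1, plated overnight at 30 C and loaded with no-wash calcium dye.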
D1 antagonist – human D1 dopamine receptor antagonism | activity change, negative = inhibition, % at 10 µM | actives 3.2% (n = 360,000) | HEK293 TREx D1 cells, calcium flux, dopamine EC80; hits give low values; in the data active = activity change below about -30%; note: % is set by controls: 0 for no effect and ±100 for the full control effect
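Allosteric or orthosteric antagonism assessed as attenuation of the calcium response to EC80 dopamine, added 180 s after compound, in induced HEK293 Trex D1 cells loaded with no-wash calcium dye.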
Glioma ERSR ind – induces the endoplasmic reticulum stress response in human glioma cells. U87-MG GRP78 promoter luciferase reporter, 16 h. Potency, µM, without a hit: at the top dose activation, usual class: activators. actives 0.02% (n = 420,000); note: potency is the fitted concentration of half-maximal effect; series mostly up to about 76 µM; % of control where 0% means no effect; nearly all actives have a fitted effect of over 35% in size
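ERSR induction read as luciferase luminescence (Bright-Glo, 10 min at room temperature) in stably transfected human U87-MG glioma cells exposed to compounds for 16 h, using GRP78 as sensor.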
TRHR enhancer-1 – TRH receptor (human) allosteric enhancement. P34981. TRHR cells, fluo-8 calcium fluorescence, EC20 TRH enhancement. enhancement, % at 2 µM. actives 0.66% (n = 360,000). AID 493056; in the data active = enhancement above about 30%; note: 0% is about no effect
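TRHR-expressing cells loaded with fluo-8 calcium dye were read kinetically (ex 480/em 530) during compound addition, then stimulated with an EC20 of TRH (10 nM final). Enhancement of the Gq-mediated intracellular calcium response was scored.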
TRHR enhancer-2 – confirmation of human TRH receptor allosteric enhancers | shares compounds with TRHR enhancer-1 | TRH receptor cell assay, enhancer confirmation qHTS | activity change, negative = inhibition, % at 46.1 µM | 970 tested, under 10 active;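 note: compound effect scored on response to added TRH at EC20 of 10 nM; 0% is about no effect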
TRHR agonist-2 – human TRH receptor agonism confirmation; Potency, µM (titrated, usually from 46.1 µM), for the others: top-dose activation, hits mostly activators; shares compounds with TRHR enhancer-1; actives 8% (n = 970); TRHR-expressing cells, agonist activation read-out; note: potency is the fitted concentration of half-maximal effect; 0% is about no effect; nearly all actives have a fitted effect of over 75% in size
Starred values were filed as active, the others as inactive; ? = inconclusive; . = no result shown. In the library only some 4% were active in any assay of this set; here they are far more common. Unless noted, calls come from the whole dose curve; as a rule, active = well fitted curve in the direction sought with a large enough effect; inconclusive = small, poorly fitted or top-dose-only effect, or another doubt; inactive = no such curve, though single readings can be large; an effect the other way counts as inactive or inconclusive.

SMILES	TRHR agonist-1	D1 PAM	D1 agonist	D1 antagonist	Glioma ERSR ind	TRHR enhancer-1	TRHR enhancer-2	TRHR agonist-2
COc1ccc(C(=O)NCCc2nnc3ccc(SCC(=O)NCc4ccccc4)nn23)cc1	-1	-8	1	4	-3%	64*	-6	-1%
COc1ccc(NS(=O)(=O)c2cc(OC)ccc2NC(=O)c2cc(C)oc2C)cc1	0	-3	3	-2	-6%	-9	.	.
COc1ccc(CNC(=O)c2ccc(N(C)S(=O)(=O)c3ccc(C)cc3)cc2)cc1	1	-9	11	2	-2%	3	.	.
CC(C)(C)C(=O)CN1C(=O)NC(c2ccccc2)(c2ccccc2)C1=O	3	8	1	2	-6%	42*	-1	0%
CCCn1cnnc1CNC(=O)[C@H]1O[C@@H](n2ccc(=O)[nH]c2=O)[C@H](O)[C@@H]1O	.	.	.	.	-4%	.	.	.
COc1ccc(C(=O)c2sc3nc(-c4ccccc4)ccc3c2N)cc1OC	44*	-5	57*	1	-14%	2	-3	?
COC(=O)c1ccc(/C=C/c2nc3ccccc3c(=O)[nH]2)cc1	38*	4	0	-12	-1%	-6	-1	-1%
Cc1ccc(NC(=O)COc2ccccc2)cc1S(=O)(=O)N1CCCCCC1	1	0	10	-2	-5%	-16	.	.
COC(=O)c1nnn(-c2nc(N(C)C)nc(N(C)C)n2)c1C	-1	-4	19	-12	-5%	57*	-4	-1%
Cc1ccc(S(=O)(=O)N2CCN(c3nc(-c4cccs4)nc(C)c3C)CC2)cc1	.	.	.	.	-3%	.	.	.
C=CCOc1ccc(C=Nc2ccc(Cl)cc2)c(O)c1	0	3	6	-6	-4%	8	.	.
CCc1ccc(C(=O)NCC2COc3ccccc3O2)o1 (stereo not given)	0	1	5	1	5%	60*	-8	1%
COc1ccccc1C1(O)CCN(C(=O)c2cccs2)CC1	0	-5	0	-3	-3%	46*	-3	1%
CCNC(=O)CCC(N)C(=O)O (stereo not given)	.	.	.	.	-1%	.	.	.
CCOC(=O)C1=C(C)N(c2ccc(Cl)cc2)C(=O)NC1c1cccc([N+](=O)[O-])c1 (stereo not given)	-1	1	0	1	-1%	-4	.	.
Cc1cccc(N(C(=O)c2csnn2)C(C(=O)NC2CCCCC2)c2ccncc2)c1 (stereo not given)	0	-2	0	12	-6%	54*	-9	1%
c1ccc(Oc2ccc(-c3ccnc4ncnn34)cc2)cc1	-2	1	3	1	2%	48*	-7	0%
N#CCCn1cc(CNC2CCC(O)CC2)c2ccccc21 (stereo not given)	-2	1	-1	6	0%	45*	?	-1%
C[C@H]1CN([C@@H](C)CO)C(=O)c2cc(Br)cnc2O[C@@H]1CN(C)S(=O)(=O)c1cn(C)cn1	.	.	.	.	0%	.	.	.
O=Cc1c(NCc2ccco2)nc2ccccn2c1=O	0	-3	0	-1	2%	46*	-7	4%
C=C(C)CC1(c2ccccc2)Oc2ccccc2-c2nc3cc(Cl)c(Cl)cc3nc21 (stereo not given)	.	.	.	.	-1%	.	.	.
Cc1nn(-c2ccccc2)c(C)c1/C=N/NC(=O)CSc1nnc(SCc2ccc(Cl)cc2)s1	-1	-4	3	6	2%	20	.	.
Cc1cc(CNC(=O)CCN2Cc3cc(Cl)ccc3OC(C)C2)nn1C (stereo not given)	.	.	.	.	-3%	.	.	.
COc1ccc(CCNC(=O)Cc2ccc([N+](=O)[O-])cc2)cc1OC	0	-2	2	12	-2%	14	.	.

Screening results from PubChem BioAssay.
